Assay results published in PubChem BioAssay (NCI).
About 83,000 compounds went through this panel and 20% of them were active in at least one assay; those are over-represented in the sample as a whole.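 Percent growth is the endpoint: 0 to 100 indicates growth inhibition (40 means 60% inhibition), 0 means no net growth, and negative values indicate cell death.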 Unmarked numbers belong to inactive results. Calls of active or inactive are those of the source.

Each compound was assayed on HCT-15 colon (assay: NCI-60 one-dose screen, 48 h (100 = growth as untreated, 0 = no growth, -100 = all killed)). Conditions: 10 µM.
Protocol: Growth inhibition of the HCT-15 human tumor cell line is measured as a screen for anti-cancer activity. Cells are grown in 96 well plates and exposed to the test compound for 48 hours. Compounds are tested at a single concentration, which is 10^-5 M for most compounds. The reported endpoint is percent growth (GI% or GIPRCNT), where numbers from 0 - 100% represent growth inhibition, and numbers from -100% - 0 represent cell death. For example, a value of 40 represents 60% growth inhibition. A value of 0 means no net growth occurred over the course of the experiment. A value of -40 indicates 40% of cells at the beginning of the experiment died by the end of the experiment. A value of -100 means all cells are dead at the end of the experiment.
NCI-60 Human Tumor Cell Lines Screen was performed using the standard one-dose NCI protocol, which is described in more detail at https://dtp.cancer.gov/discovery_development/nci-60/default.htm.
Compounds with GIPRCNT values below 10 were considered active. Activity score was based on GIPRCNT using the following formula: […]
Score is 0 for GIPRCNT values of 100 or above, 50 for GIPRCNT values of 0, and 100 for GIPRCNT values of -100.
In the case of `COc1cc(Nc2ccnc(NCCCNc3ccnc4cc(Cl)ccc34)n2)cc(OC)c1`, the growth is reported as 0.0216% (active).
`CNc1ccc(CSc2ccc(C)cc2)cc1` was tested, and the growth was 89.2%.
`O=C1OCC2=C1C(c1cccc(Cl)c1)c1cc3c(cc1N2CCO)OCO3` (stereo not given) was tested, and the growth was 18.5%.
`COc1ccc(OC)c2c1C(=O)CC2C` (stereo not given) showed a growth of 110%.
`O=C1OCC2=C1C(c1cccc(Cl)c1)c1cc3c(cc1N2CCO)OCCO3` (stereo not given) was tested, and the growth was 8.81% (active).
Work on `CSc1nc(=O)n(Cc2ccc(Cl)cc2)c(=O)[nH]1` yielded a growth of 103%.
Work on `CCOC(=O)CNC(=O)CCCCSc1ncnc2nc[nH]c12` yielded a growth of 101%.
`Clc1ccccc1N=Cc1ccc2c(c1)OCO2` showed a growth of 100%.
Compound `Cc1cc(C)c(CCc2cc(C)c(C)cc2C)cc1C` has a growth of 117%.
For `Cc1cc(N(CCCNc2ccnc3cc(Cl)ccc23)Cc2ccc3c(c2)OCO3)nc(N2CCCCC2)n1`, the growth was -78.3% (active).
With `COc1ccc2nc3cc(Cl)ccc3c(NCCNCC(C)O)c2c1` (stereo not given) the growth was 19.4%.
With `CCN(CC)CCCC(C)Nc1ccc2ccc(Cl)cc2n1` (stereo not given) the growth was 102%.
`CC1=C(N2CCOCC2)C(N2CCOCC2)=C(C)C(=O)C1=O` showed a growth of 99.6%.
`CCN1CCN(c2nc3ccccc3c3c(=O)c4ccccc4sc23)CC1` was tested, and the growth was 31.8%.
`FC(F)(F)c1ccc(-c2cnc(Cl)nc2N2CCC3(CC2)OCCO3)cc1` gave a growth of 93.6%.
Compound `CN(C)CCNC(=O)c1cccn2c(=O)c3cc4ccccc4cc3nc12` has a growth of 12.7%.
In the case of `N=c1nc(N)ncn1-c1ccccc1`, the growth is reported as 99.1%.
In the case of `CCCCCCNC(=O)Oc1ccc(/C(=C(/CC)Cc2ccccc2)c2ccc(OCCN3CCCCC3)cc2)cc1`, the growth is reported as 39%.
For `c1ccc([C@H]2CN3CCSC3=N2)cc1`, the growth was 108%.
With `N#CCCN1C/C(=C/c2ccc(Cl)cc2)C(=O)/C(=C/c2ccc(Cl)cc2)C1` the growth was 2.04% (active).
`C#Cc1ccc(-n2c(/C=C/c3ccc4ccccc4c3)nc3ncccc3c2=O)cc1` gave a growth of 25.4%.
`CCCCCCCCCCCCCCCCCC(=O)OCCCCCCC` gave a growth of 95.5%.
For `Cc1occc1-c1nnc(SCC(=O)c2ccc(NC(=O)CC(C)C)cc2)o1`, the growth was 121%.
`CC(=O)c1nc2ccccc2n1CCNC(N)=O` gave a growth of 103%.
Compound `O=C1/C(=C\c2cn(C(=O)c3ccc(Cl)cc3)c3ccccc23)c2ccccc2N1C(=O)c1ccc(Cl)cc1` has a growth of 65.8%.
`CN(Cc1ccccc1)Cc1ccc([N+](=O)[O-])cc1I` was tested, and the growth was 92.2%.
With `COc1ccc(-n2c(SCc3cc(OC)c(OC)c(OC)c3)nc3ccc(C)cc3c2=O)cc1` the growth was 33.6%.
With `Clc1ccc(-c2cn(-c3ccccc3)c(-c3ccccc3)n2)c(Cl)c1` the growth was -71.4% (active).
Work on `COc1ccc(-c2nn(-c3cccc(NC(=O)c4ccc(N5CCOCC5)c(C(F)(F)F)c4)c3)cc2-c2ccncc2)cc1Cl` yielded a growth of 53.5%.
Compound `COc1ccc(/C=C/C(C)=N/OCC(=O)O)cc1` has a growth of 102%.
With `COc1ccc(-c2nc(-c3nc4ccc(OC)cc4[nH]3)cc3c2[nH]c2ccccc23)cc1` the growth was 28.7%.
`c1ccc(CNc2ncnc3scc(-c4cccs4)c23)nc1` showed a growth of 76%.
Compound `O=C(c1ccc(Cl)cc1Cl)N1CCOCC1` has a growth of 112%.
In the case of `O=C1/C(=C\c2ccc(F)cc2)CN(C(=O)c2ccccc2F)C/C1=C\c1ccc(F)cc1`, the growth is reported as -16.3% (active).
Work on `Cc1cn(C2CCCCO2)c(=O)nc1NO` (stereo not given) yielded a growth of 100%.
`COc1cc(-c2cc(-c3cc4c([nH]c5ccccc54)c(-c4cc(OC)c(OC)c(OC)c4)n3)cc(-c3ccccc3)n2)cc(OC)c1OC` was tested, and the growth was 51.6%.
For `CCOC(=O)C1CCc2c(ccc3ccccc23)N1CCC#N` (stereo not given), the growth was 91.9%.
For `C#Cc1ccc(-n2c(/C=C/c3ccc(Cl)c(F)c3)nc3ncccc3c2=O)cc1`, the growth was 2.43% (active).
For `Nc1c(C(=O)Nc2ccccc2Cl)sc2nc3c(cc12)C(=O)CCC3`, the growth was 32.8%.
For `N#CCCN1C/C(=C/c2ccccc2)C(=O)/C(=C/c2ccccc2)C1`, the growth was -56.4% (active).
